Compound activity as filed in PubChem.
ALDH1A1 inh: qHTS Assay for Inhibitors of Aldehyde Dehydrogenase 1 (ALDH1A1). AID 1030, 2008. Purified ALDH1A1, NADH fluorescence, propionaldehyde substrate. Aldehyde dehydrogenase 1A1 (Homo sapiens), P00352. hit rate 7.3% among 220,000. Potency, µM (doses to about 75.3 µM), inactives show at the highest dose activity, negative = inhibition, usual class: inhibitors;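 further: potency means the concentration at half of the fitted maximal effect; plate controls were no enzyme wells and a reference inhibitor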
IMPase inh: qHTS Assay for Identifying the Cell-Membrane Permeable IMPase Inhibitors; CHO-M1 cells, IP1 accumulation, HTRF TR-FRET ratio; inhibition (IP1 accumulation), % at 46.1 µM; AID 901, 2007; 120,000 tested, under 10 active; Inositol monophosphatase 1 (Rattus norvegicus), P97697; active means well fitted curve in the direction sought with a large enough effect in the signal ratio, not every such curve was filed as active; inconclusive means small, poorly fitted or top-dose-only effect, or a change in a side signal; inactive means no such curve, though single readings can be large or run the other way; the % refers to the signal ratio;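 further: cells stimulated with carbachol in lithium chloride buffer; plate controls were DMSO basal wells for no effect and reference inhibitor wells for full effect; higher means more IMPase inhibition seen as more IP1 and lower FRET ratio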
Target sequence (P97697 whole entry, looked up): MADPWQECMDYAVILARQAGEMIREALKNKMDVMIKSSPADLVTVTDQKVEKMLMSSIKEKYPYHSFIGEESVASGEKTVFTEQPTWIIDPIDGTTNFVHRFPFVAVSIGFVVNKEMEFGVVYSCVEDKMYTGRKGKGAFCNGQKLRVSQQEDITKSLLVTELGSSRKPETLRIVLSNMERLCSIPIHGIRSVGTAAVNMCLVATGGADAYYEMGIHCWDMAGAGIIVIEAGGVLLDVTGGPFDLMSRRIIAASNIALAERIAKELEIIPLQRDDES
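CHO-M1, 2000 cells/well, cultured 16–30 h; cpd up to 46 uM; carbachol (50 uM solution, stimulation buffer w/ 50 mM LiCl, pH 7.4), 30 min 37C; IP-One TR-FRET, 10 min RT; Ex 320/Em 665, 620; Hill-fit AC50.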
HPGD block: qHTS Assay for Inhibitors of HPGD (15-Hydroxyprostaglandin Dehydrogenase) | 15-hydroxyprostaglandin dehydrogenase [NAD(+)] (Homo sapiens), P15428 | purified HPGD, NADH fluorescence kinetic, PGE2 substrate | Potency, µM, without a hit: at the top dose activity change, negative = inhibition, hits mostly inhibitors | hit rate 4.3% among 150,000 | AID 894, 2007; further: potency means the concentration at half of the fitted maximal effect
Target sequence (P15428 whole entry, looked up): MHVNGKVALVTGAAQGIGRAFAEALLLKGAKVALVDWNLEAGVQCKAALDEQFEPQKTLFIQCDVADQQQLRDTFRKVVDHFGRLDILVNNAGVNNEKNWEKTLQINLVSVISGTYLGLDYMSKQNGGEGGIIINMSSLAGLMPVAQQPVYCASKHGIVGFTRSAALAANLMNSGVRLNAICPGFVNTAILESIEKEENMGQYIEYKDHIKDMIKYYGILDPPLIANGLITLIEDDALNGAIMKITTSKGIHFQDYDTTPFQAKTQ
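NADH formation kinetics: reaction with 30 uM PGE2 and 1 mM NAD+ (final), 20 nM enzyme, Tris-HCl pH 8 with Tween 20, after 15 min compound preincubation at room temperature. Fluorescence change, last versus first of five reads.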
PNC assembly inh: High Content Assay for Compounds that inhibit the Assembly of the Perinucleolar Compartment. PC3M PTB-GFP, PNC prevalence imaging, 16 h; stronger effect = lower value. activity change (PNC), negative = inhibition, % at 10 µM. hit rate 3.1% among 140,000. AID 2417, 2010;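 active means readout at or below -70, meaning at least 70% loss of cells showing the perinucleolar compartment, a nuclear body marking cancer cells; inconclusive means readout between -30 and a set limit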;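 further: plate controls were DMSO wells for no effect and camptothecin positive control wells for full effect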
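Compounds are pinned in duplicate onto adhered PC3M cells stably expressing GFP-tagged PTB and incubated 16 h at 37 C. Cells are then fixed, nuclei stained with Hoechst, and PNC-positive cells counted.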
IMPase Li cell: qHTS Assay for Identifying the Cell-Membrane Permeable IMPase Inhibitors: Potentiation with Lithium | AID 1457, 2008 | hit rate 0.35% among 210,000 | Potency, µM (titrated, usually from 59.4 µM), for the others: at the top dose activity, negative = IMPase inhibition, actives largely listed as inhibitors | CHO-M1 cells, IP1 TR-FRET (IP-One), carbachol + lithium; active means well fitted inhibition curve with a large enough effect; inconclusive means small, poorly fitted or top-dose-only effect; inactive means no such curve, though single readings can be large or run the other way;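 further: IP1 builds up when IMPase is blocked and the TR-FRET signal falls; potency means the concentration at half of the fitted maximal effect; plate controls were basal vehicle for no effect and high inhibitor control for full effect; nearly all actives have a fitted effect of over 50% in size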
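IP1 accumulation measured by competitive TR-FRET in lysed CHO-M1 cells after 30 min compound exposure at 37C, with a small lithium addition to potentiate weak responses. Hill-equation AC50 from ratio and donor-channel data.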
* hit, by the source's call; ? = inconclusive; / = not tested or not shown; [ ] = dose if it differs, or a comment. The list is not random: actives were taken first. Their share in the collection is about 11%. Unless noted, the call rests on the fitted dose curve; in most records, active means well fitted inhibition curve with a large enough effect (not every such curve was filed as active); inconclusive means small, poorly fitted or top-dose-only effect, or another doubt; inactive means no such curve, though single readings can be large or run the other way. Unless noted, on the % scale 0 is the no-effect control and ±100 the full control effect.

SMILES | ALDH1A1 inh | IMPase inh | HPGD block | PNC assembly inh | IMPase Li cell
CCNC(=O)[C@@H]1O[C@@H](n2cnc3c(N)nc(NCCc4ccc(CCC(=O)O)cc4)nc32)[C@H](O)[C@@H]1O | / | -3 | / | / | /
C=CCn1c(SCC(=O)c2ccc(Cl)cc2)nnc1-c1ccc2c(c1)OCO2 | ? | / | 8.9µM* | 37 | 14%
O=C(O)c1ccc(/C=C2\SC(=Nc3ccccc3)N(c3ccccc3)C2=O)cc1 | 16µM* | / | / | / | 10%
CCOC(=O)c1cc(NC(=O)N2CCCCC2)c(C)nc1C | 9% | 0 | -6% | ? | -2%[38.3 µM]
O=C(O)C1=C(OCc2ccc(F)c(F)c2)C(=O)NCC1 | -18% | / | / | / | -1%
CN(C)c1ccc(C(=O)C(O)c2ccc(C(C)(C)C)cc2)cc1 (configuration not stated) | ? | -4 | -15% | 7 | -1%[38.3 µM]
Cc1cc(NC(=O)Nc2ccc(N(C)C)cc2)c2cc(F)cc(F)c2n1 | -7% | 37 | -9% | / | 47%
C=C(C)CSc1nc2sc3c(c2c(=O)n1Cc1ccccc1)CC(C)(CC)OC3 (configuration not stated) | / | -16 | / | / | /
O=C(c1ccccc1)c1cc(F)c(N2CCOCC2)cc1Cl | 1% | 3 | 20µM* | -26 | 11%[38.3 µM]
CCOC(=O)c1[nH]c2c(c1Cc1ccccc1)C(=O)CC(c1ccc(Cl)cc1)C2 (configuration not stated) | / | 11 | / | / | /
O=C(/C=C/c1cccc(Cl)c1)NCCc1ccccc1 | ? | -4 | 8.9µM* | -18 | 4%
COc1cc(Cl)c(C)cc1NC(=O)CNC(=O)Cn1cnc2ccccc2c1=O | -4% | 1 | ? | 64 | -8%[38.3 µM]
CC(=O)c1c(O)c(C)c(O)c2c1OC1=CC(=O)C(C(C)=O)C(=O)[C@@]12C (some centres not stated) | 11% | -7 | -3% | / | 13%
COc1ccc2c(c1)CCc1c(C(=O)NCc3ccc(Cl)cc3)noc1-2 | 13µM* | 14 | -2% | 12 | -1%[38.3 µM]
COc1cc(OC)c(NC(=S)Nc2cccc(C)c2)cc1Cl | ? | 1 | 16µM* | -24 | -4%
O=C(CSc1nnc(Cn2nnc(-c3ccccc3)n2)n1-c1ccccc1)Nc1ccccc1 | 4.5µM* | 4 | -7% | ? | 3%[38.3 µM]
CCCn1nc(NC(=O)c2cccs2)c2cc3cc(OC)ccc3nc21 | ? | -3 | ? | -90* | 33%[38.3 µM]
Cc1ccc2c(CC(=O)NCc3ccco3)coc2c1C | 25µM* | 1 | 2.8µM* | -22 | -16%
CCOC(=O)C1(CCCc2ccccc2)CCN(C(=O)CCOC)CC1 | 0.45µM* | / | / | / | 2%
COc1cc(NC(=O)c2c(F)cccc2F)c(Cl)cc1Cl | 5% | / | / | / | 0%
CC1CCCCN1C(=O)Cn1cc(C=O)c2ccccc21 (configuration not stated) | 4% | / | -4% | -16 | 4%
COc1ccc(NS(=O)(=O)c2cccc(-c3nnc(-c4ccccc4)o3)c2)cc1 | ? | 14 | -25% | -12 | 15%
COc1cc(C)ccc1OCCn1c(-c2ccc(Cl)cc2)nc2ccccc2c1=O | / | 12 | / | / | /
COC(=O)CCC(=O)OC1(C)C(=O)C2=CN(c3ccccc3)C(c3ccc(OC)cc3)=CC2=C(Br)C1=O (configuration not stated) | 3.5µM* | / | -12% | / | 6%
CS(=O)(=O)N1CCC2(CC1)CN(C(c1ccccc1)c1ccccc1)C2 | 7% | / | -11% | / | 11%
SMILES | ALDH1A1 inh | IMPase inh | HPGD block | PNC assembly inh | IMPase Li cell
O=C(NC1=C(Nc2ccc(Cl)cc2)C(=O)c2ccccc2C1=O)c1ccccc1 | -4% | / | -15% | 24 | 10%
O=C(Nc1cccc(Cl)c1)Nn1cnnc1 | -3%[13.5 µM] | / | -6% | / | 2%
CC(C)Cc1nnc(NC(=O)CS(=O)(=O)Cc2ccccc2)s1 | ? | / | -28% | -18 | -12%
N[C@H](Cn1ccc(=O)n(Cc2ccccc2C(=O)O)c1=O)C(=O)O | -2% | -4 | -8% | / | 10%
CC1CCc2sc(C(=O)NN=C3CCC(c4ccccc4)CC3)cc2C1 (configuration not stated) | 1.3µM* | / | -16% | 44 | 0%
O=C1C2C(C(=O)N1/N=C/c1cccc([N+](=O)[O-])c1)C1C=CC2C12CC2 (configuration not stated) | 16µM* | / | 16µM* | ? | 5%
O=C(NC1CCCC1)c1ccc(CNc2c(N3CCOCC3)c(=O)c2=O)cc1 | 5% | 4 | 7.9µM* | -8 | -1%[38.3 µM]
Cc1ccc(NC(=O)COC(=O)/C=C/c2cccs2)c(C)c1 | 5% | / | -23% | -18 | -5%
O=C1CC(Sc2ncccn2)C(=O)N1c1ccccc1 (configuration not stated) | 22µM* | -2 | -10% | ? | 18%[38.3 µM]
O=c1c(Cl)c(Cl)cnn1-c1ccccc1 | 13µM* | -22 | -12% | 10 | -12%
CC1(C)OC(=O)C(=Cc2ccc(-c3ccc(S(N)(=O)=O)cc3)o2)C(=O)O1 | 1% | / | / | / | 6%
O=C(N/N=C\c1ccccn1)C1COc2cc3ccccc3cc2O1 (configuration not stated) | ? | 1 | 14µM* | ? | 24%[38.3 µM]
CCOC(=O)CC(=O)N/N=C/c1c(N)n(C)c(=O)n(C)c1=O | -8% | / | / | / | 4%
O=C(c1ccncc1)N1CCC2(CC1)CN(c1ccccc1)C2 | ? | / | -5% | / | -12%
COc1ccc(Cn2c(SCc3cc(C)ccc3C)nc3cc(OC)c(OC)cc3c2=N)cc1 | ? | 5 | ? | -114* | 23%[38.3 µM]
COc1ccc(CCNC(=O)CSc2nnc(-c3cccc(C)c3)o2)cc1OC | 18µM* | 3 | -26% | -18 | 3%[38.3 µM]
Oc1cc2c(cc1O)[C@@H](c1ccccc1)CNCC2 | 3% | / | 20µM* | 8 | 5%
CC(CCC(=O)O)(c1cc(Br)c(O)c(Br)c1)c1cc(Br)c(O)c(Br)c1 | 8%[13.5 µM] | / | -11% | / | 10%
COC(=O)CC[C@@H](C)[C@H]1CC[C@H]2[C@@H]3CC[C@@H]4C[C@H](O)CC[C@]4(C)[C@H]3C[C@H](O)[C@]12C | 5% | 0 | -1% | / | 11%
C[C@H](NC(=O)c1nc[nH]c1C(=O)N[C@@H](Cc1ccccc1)C(=O)OC(C)(C)C)c1ccccc1 | 18µM* | / | / | / | 3%
